Values joined by “and” are separate entries in the source; they are usually repeats but may differ in a detail not shown here. Equal entries are not always repeated. Inconclusive results are not listed. The source holds several records for some structures; these can differ, active in one and inactive in another. Active and inactive are the calls of the source. Calls follow the shape of the dose curve; as a rule, active = well fitted inhibition curve with a large enough effect; inconclusive = small, poorly fitted or top-dose-only effect; inactive = flat fitted curve, though single readings scatter.
System: HEK293
Assay: Cytotoxic Profiling of Annotated Libraries Using Quantitative High-Throughput Screening (AID 1296008); also: nearly all actives have a fitted effect of over 60% in size
Settings: Five cell lines viability, CellTiter-Glo ATP luminescence, 48-72 h; max response: active compounds read low
From the text: Cell-based phenotypic screening is a commonly used approach to discover biological pathways, novel drug targets, chemical probes and high-quality hit-to-lead molecules. Many hits identified from high-throughput screening campaign are ruled out through a series of follow-up potency, selectivity/specificity, and cytotoxicity assays. Prioritization of molecules with little or no cytotoxicity for a more in-depth downstream evaluation influence the future direction of projects, so cytotoxicity profiling of the screening libraries at early stage is essential for increasing the likelihood of candidate success. […] For the annotated library, we also examined the primary targets and mechanistic pathways regularly associated with cell death. To our knowledge, this is the first study to use high-throughput screening to profile large libraries for cytotoxicity assessment in both normal and cancer cell lines. In summary, the results generated here constitutes a valuable resource for the scientific community and provides insight on identifying cytotoxic compounds with particular mechanisms of action, and prioritizing compounds with suitable cytotoxicity profile for further evaluation.
A pintool (Kalypsys) was used to transfer 23 nL of compound solution to the 1536-well assay plates. After 48 or 72 hr incubation at 37 degree Celsius, 5% CO2 and 95% humidity, 2.5 uL of CellTiter-Glo (Promega) was dispensed into each well using a dispenser (Aspect Automation, St. Paul, MN) with solenoid valves (Lee Valves, Westbrook CT). Plates were left at room temperature for 10 min before imaging the ATP-coupled luminescence using a ViewLux microplate imager (PerkinElmer, Waltham, MA).
% is scaled to controls: 0 for no effect and ±100 for the full control effect; potency is read from the fitted curve at half-maximal effect.

Structure (SMILES) | Potency | max response | outcome
NCC(=O)Nc1ccc(-n2nc(C(F)(F)F)cc2-c2ccc3c(ccc4ccccc43)c2)cc1 | 166 nM (active) and 1.46 µM (active) |  | 
N#CCNC(=O)c1ccc(-c2ccnc(Nc3ccc(N4CCOCC4)cc3)n2)cc1 | 18.7 µM (active) and 23.1 µM (active) |  | 
CS(=O)(=O)c1ccc(-c2cnc(N)c(C(=O)Nc3ccccc3)n2)cc1 | 11.6 µM (active) |  | 
Nc1nc(Nc2ccc(S(N)(=O)=O)cc2)nn1C(=O)c1c(F)cccc1F | 5.9 µM (active) and 2.59 µM (active) |  | 
O=C(C=Cc1cccnc1)NCCCCC1CCN(C(=O)c2ccccc2)CC1 | 0.0074 µM (active) |  | 
Cc1cc(Nc2cc(N3CCN(C)CC3)nc(Sc3ccc(NC(=O)C4CC4)cc3)n2)n[nH]1 | 7.43 µM (active) and 7.31 µM (active) |  | 
CCOC(=O)C1=C(C)NC2=C(C(=O)CC(C)(C)C2)C1c1ccc(-c2ccccc2)cc1 (stereo not given) | 16.6 µM (active) and 2.91 µM (active) |  | 
CCN(CC)CCCCNc1ncc2cc(-c3cc(OC)cc(OC)c3)c(NC(=O)NC(C)(C)C)nc2n1 | 4.18 µM (active) |  | 
O=C(c1ccc(Nc2nccc(-c3cc4ccccc4s3)n2)cc1)N1CCC(N2CCCC2)CC1 | 5.26 µM (active) |  | 
CC1(C)O[C@@H]2C[C@@H]3[C@H]4C[C@@H](F)C5=CC(=O)C=C[C@]5(C)[C@@]4(F)[C@@H](O)C[C@]3(C)[C@]2(C(=O)CO)O1 |  | -3.12% (inactive) | 
CC(C)(C)c1cc(NC(=O)Nc2ccc(-c3cn4c(n3)sc3cc(OCCN5CCOCC5)ccc34)cc2)no1 | 1.18 µM (active) and 5.8 µM (active) |  | 
Cc1cc(Nc2cc(CN3CCOCC3)c3nc(C)c(Cc4ccc(Cl)cc4F)n3n2)n[nH]1 | 11.8 µM (active) and 16.4 µM (active) |  | 
CCc1cc2c(cc1N1CCC(N3CCOCC3)CC1)C(C)(C)c1[nH]c3cc(C#N)ccc3c1C2=O | 3.17 µM (active) | -78.7% (inactive) | 
Cn1cc(-c2ccncc2)c(-c2ccc(OCc3ccc4ccccc4n3)cc2)n1 | 3.72 µM (active) and 20.6 µM (active) |  | 
Cc1[nH]nc2ccc(-c3cncc(OC[C@@H](N)Cc4ccccc4)c3)cc12 | 209 nM (active) and 651 nM (active) |  | 
CC1=C(CO)C(=O)O[C@@H]([C@@H](C)[C@H]2CC[C@H]3[C@@H]4C[C@H]5O[C@]56[C@@H](O)C=CC(=O)[C@]6(C)[C@@H]4CC[C@]23C)C1 | 0.332 µM (active) |  | 
COC(=O)Nc1nc2ccc(C(=O)c3ccc(F)cc3)cc2[nH]1 | 590 nM (active) and 820 nM (active) |  | 
CN(c1ncccc1CNc1nc(Nc2ccc3c(c2)CC(=O)N3)ncc1C(F)(F)F)S(C)(=O)=O | 3.72 µM (active) |  | 
C[C@@H](Oc1cc(-c2cnn(C3CCNCC3)c2)cnc1N)c1c(Cl)ccc(F)c1Cl | 4.18 µM (active) and 4.11 µM (active) and 5.8 µM (active) |  | 

Structure (SMILES) | Potency | max response | outcome
Nc1ccccc1NC(=O)c1ccc(CNC(=O)OCc2cccnc2)cc1 | 7.43 µM (active) and 6.51 µM (active) |  | 
CNC(=O)c1cc(Oc2ccc(NC(=O)Nc3cc(C(C)(C)C)nn3-c3ccc4ncccc4c3)c(F)c2)ccn1 | 23.5 µM (active) |  | 
Cc1ccc(NC(=O)C2(c3ccc4c(c3)OC(F)(F)O4)CC2)nc1-c1cccc(C(=O)O)c1 | 0.0372 µM (active) |  | inactive
OCc1ccc(-c2ccc(-c3ccc(CO)s3)o2)s1 | 0.142 µM (active) |  | 
C[C@@H](Oc1cc(-n2cnc3ccc(CN4CCN(C)CC4)cc32)sc1C(N)=O)c1ccccc1C(F)(F)F | 0.0332 µM (active) |  | 
O=C(CCCCCCC(=O)Nc1ccc([C@H]2O[C@@H](CSc3nc(-c4ccccc4)c(-c4ccccc4)o3)C[C@@H](c3ccc(CO)cc3)O2)cc1)NO | 14.8 µM (active) and 18.4 µM (active) |  | 
CN1c2cc(O)c(N=NC(N)=O)cc2CC1S(=O)(=O)O (stereo not given) |  | 2.9% (inactive) | 
CCCCCCCCCC(=O)N[C@@H](Cc1c[nH]c2ccccc12)C(=O)N[C@H](CC(N)=O)C(=O)N[C@@H](CC(=O)O)C(=O)N[C@@H]1C(=O)NCC(=O)N[C@@H](CCCN)C(=O)N[C@@H](CC(=O)O)C(=O)N[C@H](C)C(=O)N[C@@H](CC(=O)O)C(=O)NCC(=O)N[C@H](CO)C(=O)N[C@@H]([C@@H](C)CC(=O)O)C(=O)N[C@@H](CC(=O)c2ccccc2N)C(=O)O[C@@H]1C |  | 3.78% (inactive) | inactive
O=C(O)[C@H](Cc1c[nH]c2ccccc12)N1C(=O)c2ccccc2C1=O |  |  | inactive
O=C(C=Cc1cccc(S(=O)(=O)Nc2ccccc2)c1)NO | 19.1 µM (active) |  | 
Cc1cnc(Nc2ccc(F)cc2Cl)nc1-c1c[nH]c(C(=O)N[C@H](CO)c2cccc(Cl)c2)c1 |  | -111% (inactive) | 
Nc1cccc(-c2cc3c(Oc4cccc(O)c4)ncnc3[nH]2)c1 | 20.9 µM (active) and 18.4 µM (active) |  | 
COc1cc(C(=O)N2CCC(N3CCN(C)CC3)CC2)ccc1Nc1ncc2c(n1)N(C)c1ccccc1C(=O)N2C | 11.8 µM (active) and 9.2 µM (active) |  | 
CC(=O)Nc1sc2c(c1-c1nc3ccccc3s1)CNC2 | 11.8 µM (active) |  | 
O=C(Nc1ncc(-c2cc(C(F)F)nn2-c2c(Cl)cccc2Cl)s1)C1CC1 | 1.05 µM (active) |  | 
COc1cc(C(C)C)c2c(c1)S(=O)(=O)N(COc1cc(=O)n3cccc(OCCN4CCCCC4)c3n1)C2=O |  | -21.7% (inactive) | 
CCS(=O)(=O)c1cccc(-c2cc(C(=O)NC3CCN(C)CC3)c(C)c3[nH]c4ncc(C)cc4c23)c1 | 1.87 µM (active) and 2.02 µM (active) |  | 
CC(C)c1nn(-c2c(Cl)cccc2Cl)c2nc(Cc3ccc(OCCO)cc3)[nH]c(=O)c12 | 59 nM (active) and 36.6 nM (active) |  | 
